This is a sample that favours compounds with a hit; in the whole collection about 0.9% have one here.
SRC2 TRFRET art = flags TR-FRET format artefacts in PPARgamma SRC-2 recruitment agonist screen. TR-FRET artefact counter-screen; active compounds read high. TR-FRET ratio at 8 µM. 200,000 compounds, 0.4% hits
SRC1 TRFRET art = TR-FRET artefact, counter-screen to PPARgamma/SRC-1 agonist assay; TR-FRET detection artefact counter-screen, emission ratio; active compounds read high; 99,000 compounds, 0.34% hits; TR-FRET ratio at 8 µM; in the data active = TR-FRET ratio above about 2300
PPARg SRC-1 ag = agonists of human PPARgamma SRC-1 coactivator recruitment; 200,000 compounds, 0.41% hits; activation, % at 8 µM; P37231; AID 631; PPARgamma-SRC-1 coactivator recruitment biochemical assay; in the data active = activation above about 19%;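 also: 0% = DMSO and 100% = reference agonist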
PPARg SRC3 recr = promotes SRC-3 coactivator recruitment by human PPARgamma; activation, % at 8 µM; 200,000 compounds, 0.26% hits; biochemical PPARgamma/SRC-3 coactivator recruitment assay; P37231; AID 731; in the data active = activation above about 23%;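 also: 0% = DMSO and 100% = reference agonist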
SRC3 TRFRET art = TR-FRET artefact, counter-screen to PPARgamma/SRC-3 agonist assay. PPARgamma/SRC-3 format; active compounds read high. TR-FRET ratio at 8 µM. 99,000 compounds, 0.39% hits
PPARg SRC2 recr = promotes SRC-2 coactivator recruitment by human PPARgamma | P37231 | PPARgamma LBD-SRC-2 recruitment, biochemical | activation, % at 8 µM | 200,000 compounds, 0.34% hits | AID 1032; in the data active = activation above about 22%;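 also: 0% = vehicle and 100% = reference agonist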
PPARg SRC2 conf = human PPARgamma SRC-2 recruitment agonism, confirmation; shares compounds with PPARg SRC3 recr; 790 compounds, 52% hits; biochemical SRC-2 recruitment by PPARgamma; AID 1297; activation, % at 8 µM; in the data active = activation above about 22%;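 also: 0% = vehicle alone and 100% = reference agonist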
PPARg SRC1 conf = confirmation of agonists of SRC-1 recruitment by human PPARgamma | shares compounds with PPARg SRC3 recr | PPARgamma–SRC-1 coactivator recruitment biochemical assay | 790 compounds, 43% hits | activation, % at 8 µM; in the data active = activation above about 20%;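 also: 0% = vehicle wells and 100% = reference agonist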
PPARg SRC3 ag = human PPARgamma SRC-3 recruitment agonism, confirmation. biochemical PPARgamma-SRC-3 coactivator recruitment, agonist mode. 790 compounds, 29% hits. shares compounds with PPARg SRC3 recr. AID 1301. activation, % at 8 µM; in the data active = activation above about 24%;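 also: 0% = vehicle wells and 100% = reference agonist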
* = called active by the depositor; · = no result shown. Rule as the data show it, unless noted: active = TR-FRET ratio above about 2000; inactive = the rest.

SMILES | SRC2 TRFRET art | SRC1 TRFRET art | PPARg SRC-1 ag | PPARg SRC3 recr | SRC3 TRFRET art | PPARg SRC2 recr | PPARg SRC2 conf | PPARg SRC1 conf | PPARg SRC3 ag
CC(C)N1CC(O)=C(c2ccccc2)C1=N | 1532 | 2038 | 8 | 1 | 1619 | 3 | · | · | ·
CCOC(=O)c1sc2ncnc(NCc3ccco3)c2c1C | 1926 | · | 9 | 30* | · | 23* | 19 | 16 | 10
CCC(C(=O)Nc1nnc(-c2ccco2)s1)c1ccccc1 (stereo unspecified) | 1806 | · | 26* | 27* | · | 15 | 27* | 21* | 20
O=c1c(Cl)c(N2CCN(S(=O)(=O)c3ccc(F)cc3)CC2)cnn1-c1cccc(Cl)c1 | 1804 | · | 47* | 45* | · | 5 | 45* | 39* | 24*
CC(C)Cc1c2c([nH]c(=S)c1C#N)CCCC2 | 1622 | 1994 | 11 | 4 | 1737 | 4 | · | · | ·
Cc1ccc(Sc2c(O)c3ccccc3n(C)c2=O)cc1 | 2048* | 2302 | 24* | 16 | 2226* | 26* | 22* | 13 | 14
COc1ccccc1-n1cc(CN2CCN(CC(C)C)C(CCO)C2)cn1 (stereo unspecified) | 1300 | 1873 | -4 | 2 | 1595 | 0 | · | · | ·
Cc1ccc(C(=O)C2=C(O)C(=O)N(c3ncccn3)C2c2ccc(Cl)cc2)o1 (stereo unspecified) | 2243* | · | 28* | 43* | · | 38* | 28* | 21* | 22
COc1ccc(Nc2cc(C)c3ccccc3n2)cc1 | 1594 | 1815 | 13 | -2 | 1923 | -3 | · | · | ·
CC1(C)OC(=O)C(=Cc2ccc(-c3ccc(S(N)(=O)=O)cc3)o2)C(=O)O1 | 1382 | 1707 | -2 | -1 | 1686 | -5 | · | · | ·
O=C(Oc1c(Br)cc(Br)c2cccnc12)N1CCCCC1 | 1691 | 2129 | 29* | 5 | 1960 | 15 | 11 | 5 | 7
CSc1oc(-c2ccccc2)nc1S(=O)(=O)c1ccc(C)cc1 | 1843 | 2106 | 16 | 16 | 2062* | 26* | 25* | 20* | 18
CCOC(=O)N1CCC(NC(=O)CSc2cc(=O)n(CC)c3ccccc23)CC1 | 2762* | · | 55* | 45* | · | 48* | 38* | 27* | 25*
CCOc1ccc(-c2n[nH]c(=S)o2)cc1 | 1808 | 2049 | 16 | 6 | 1733 | 6 | · | · | ·
CCOC(=O)c1sc(NC(=O)CSc2nnc(-c3ccc(OC)cc3)n2CCOC)nc1C | 1482 | · | 2 | 5 | · | -2 | · | · | ·
COc1ccc(Br)cc1-c1nc(CCl)cs1 | 3230* | 3749* | 62* | 42* | 3363* | 62* | 59* | 43* | 41*
S=c1[nH]nc(-c2cc(-c3ccco3)[nH]n2)n1-c1ccccc1 | 1917 | · | 6 | 27* | · | 18 | 23* | 16 | 14
O=C(C1=C(O)C(=O)N(CCN2CCOCC2)C1c1cccnc1)c1cc2ccccc2o1 (stereo unspecified) | 1682 | · | 13 | 10 | · | 3 | · | · | ·
Cc1ccc(C(=O)COC(=O)CNC(=O)c2ccc(N3C(=O)c4ccccc4C3=O)cc2)cc1C | 1664 | 1845 | 7 | 5 | 1616 | -2 | · | · | ·
CCOc1ccc2c(c1)nc(SCC(=O)c1cccs1)n2C | 1436 | · | 3 | 5 | · | 6 | · | · | ·
O=C(CSc1ncnc2c1oc1ccccc12)c1cccs1 | 2091* | · | 52* | 69* | · | 30* | 38* | 25* | 23
O=C(N/N=C/c1sc(N2CCOCC2)nc1-c1ccccc1)c1ccccc1O | 1451 | 1582 | 1 | -5 | 1407 | -1 | · | · | ·
CC1Cc2ccccc2N1CC(=O)NC(c1ccccc1)c1ccccc1 (stereo unspecified) | 1615 | 1903 | 3 | 8 | 1490 | 3 | · | · | ·
CCC(=O)Nc1cccc(-c2nc3ccccc3c(=O)o2)c1 | 1739 | · | 19* | 18 | · | -13 | 4 | 14 | 15
O=C(N=Nc1c(O)n(Cc2ccccc2)c2ccccc12)c1ccc(O)cc1 | 1573 | 2013 | -2 | 5 | 1586 | 9 | · | · | ·
SMILES | SRC2 TRFRET art | SRC1 TRFRET art | PPARg SRC-1 ag | PPARg SRC3 recr | SRC3 TRFRET art | PPARg SRC2 recr | PPARg SRC2 conf | PPARg SRC1 conf | PPARg SRC3 ag
CCC(OC(=O)c1cc2sccc2n1C)C(=O)NCC1CCCO1 (stereo unspecified) | 1531 | · | 22* | 11 | · | 11 | 12 | 17 | 17
Cc1ccc(S(=O)(=O)c2c(CO)c(-c3ccccc3)nn2C)cc1 | 1327 | 1892 | 17 | 34* | 1207 | 10 | 11 | 16 | 18
CCn1c(=S)[nH]c2scc(-c3cccs3)c2c1=O | 2915* | 3314* | 52* | 39* | 2804* | 49* | 60* | 44* | 39*
CCN(CC)c1ccc(NC(=O)c2ccccc2Br)cc1S(=O)(=O)Nc1ccccc1OC | 1301 | 1698 | -7 | -4 | 1617 | 0 | · | · | ·
COc1ccc(OCC(=O)NNC(=O)CCc2ccccc2)cc1 | 1544 | 1505 | -11 | -3 | 1553 | -2 | · | · | ·
CCOC(=O)c1sc(C)c2c1NC(C)(c1cccs1)NC2=O (stereo unspecified) | 1681 | · | 13 | 26* | · | 11 | 16 | 12 | 11
COc1ccc(-c2nc(-c3ccccn3)no2)cc1 | 1451 | 1869 | -4 | 6 | 1595 | 1 | · | · | ·
S=c1[nH]c(-c2ccccc2)cn1/N=C/c1ccc(Br)cc1 | 1402 | 1927 | 30* | 26* | 1662 | 13 | 12 | 16 | 15
CCCCn1nnc(NC(=O)C(c2ccccc2)c2ccccc2)n1 | 1416 | 1569 | -4 | 1 | 1359 | 4 | · | · | ·
CCCC(=O)Nc1nc(C)c(C(C)=O)s1 | 2441* | 2803* | 35* | 21 | 2466* | 30* | 32* | 21* | 21
Cc1cc2cc(CNC(=O)c3ccc(S(=O)(=O)N4CCOCC4)cc3)ccc2n1C | 2210* | · | 31* | 45* | · | 8 | 35* | 29* | 19
C#CCn1c(=NC(=O)c2ccc(Br)s2)sc2cccc(OC)c21 | 4015* | · | 24* | 33* | · | 30* | 46* | 32* | 26*
COc1cccc2sc(NC(=O)c3ccc(Br)s3)nc12 | 1483 | · | 6 | 5 | · | 3 | · | · | ·
CCN(CC)c1ccc(C=Nc2ccc(N(C)C)cc2)c(O)c1 | 2498* | · | 24* | 98* | · | 78* | 6 | 5 | 7
COc1ccccc1NC(=O)CSc1ncnc2c1oc1ccccc12 | 1618 | · | -5 | 13 | · | 2 | · | · | ·
O=C(Nc1ccc(N2CCOCC2)cc1N1CCOCC1)c1ccc([N+](=O)[O-])cc1 | 1418 | · | 3 | 27* | · | 14 | 3 | 0 | 2
Cc1c([N+](=O)[O-])c([N+](=O)[O-])nn1CC(=O)NCc1cccnc1 | 1531 | 1768 | -8 | 3 | 1439 | -4 | · | · | ·
O=C(NC(=S)Nc1ccc(S(=O)(=O)Nc2nccs2)cc1)c1ccccc1 | 1692 | 1767 | 9 | 0 | 1629 | 5 | · | · | ·
NC(=O)CSc1nc2scc(-c3ccco3)c2c(=O)n1-c1ccccc1 | 1825 | · | 15 | 5 | · | 15 | · | · | ·
